Sampled rows, rich in hits. Any-hit rate of the full collection: about 3.6%.
PLK1 PBD block: blocks phosphopeptide binding to human PLK1 polo-box domain. Potency, µM, for inactives: max response, negative = inhibition, usual class: inhibitors. P53350. 360,000 tested, 2.8% active. Plk1 PBD binding of FITC phosphopeptide, fluorescence polarization. AID 720504; note: potency is the fitted concentration of half-maximal effect; series mostly up to about 57 µM; % is set by controls: 0 for no effect and ±100 for the full control effect; nearly all actives have a fitted effect of over 65% in size
Rango complex inh: Rango-importin beta binding inhibition; Rango CFP/YFP FRET sensor + importin beta, 45 min; Potency, µM (doses to about 92.2 µM), without a hit: at the highest dose inhibition of complex formation; 340,000 tested, 0.031% active; AID 540263; calls by dose curve;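 note: potency is the fitted concentration of half-maximal effect; 0% = DMSO wells and 100% = buffer wells lacking importin beta; nearly all actives have a fitted effect of over 15% in size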
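FRET biosensor (snurportin 1 IBB flanked by EYFP and cerulean), 50 nM, with compound 5 min, then 0.125 microM importin beta in PBS, 1 mM DTT, 0.02% Tween-20, 0.1% BSA. CFP/YFP ratio read after 45 min at room temperature; pre-read flags interference.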
Rango dissoc inh: inhibitors of RanGTP-induced Rango-importin beta complex dissociation. Potency, µM (highest dose often 46.1 µM), for inactives: at the highest dose activity change, negative = inhibition. O95149+P62826. AID 540253. Biochemical FRET Rango-importin beta, RanGTP-induced dissociation. 340,000 tested, 0.071% active; calls by dose curve; note: potency is the fitted concentration of half-maximal effect; % of control where 0% means no effect; nearly all actives have a fitted effect of over 45% in size
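FRET read at 45 min, room temperature: inhibitors block the CFP/YFP signal rise when RanGTP (0.6 uM Ran, 2 mM GTP, 0.2 uM RCC1) frees Rango (0.1 uM) from importin beta (0.25 uM). Pre-read after 5 min compound exposure flags interference.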
PI5P4K alpha inh: PI5P4K alpha (human) kinase inhibition | PI5P4Kalpha enzyme, ADP-Glo luminescence, 60 min; active compounds read low | P48426 | max response, % | 330,000 tested, 1.2% active | AID 652105; active = max response of -50% or lower; inconclusive = between -30% and -50%; inactive = -30% or higher; note: value at the top dose of about 77 µM; % is set by controls: 0 for no effect and ±100 for the full control effect
Target sequence (P48426 whole entry, looked up): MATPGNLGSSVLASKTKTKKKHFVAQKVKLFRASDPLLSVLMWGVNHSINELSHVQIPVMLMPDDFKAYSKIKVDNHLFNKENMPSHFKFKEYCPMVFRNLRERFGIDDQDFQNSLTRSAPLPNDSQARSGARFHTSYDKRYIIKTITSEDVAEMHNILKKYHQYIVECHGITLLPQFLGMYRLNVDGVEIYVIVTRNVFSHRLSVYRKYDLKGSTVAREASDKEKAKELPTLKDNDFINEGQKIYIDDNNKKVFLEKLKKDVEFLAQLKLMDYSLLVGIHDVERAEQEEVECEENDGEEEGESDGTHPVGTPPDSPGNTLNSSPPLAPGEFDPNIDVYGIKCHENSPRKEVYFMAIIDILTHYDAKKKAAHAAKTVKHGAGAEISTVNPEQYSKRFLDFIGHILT
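Controls without substrate or without enzyme flank wells where PI5P4Kalpha converts substrate using 5 microM ATP (final). Incubation lasts 60 minutes at room temperature; ADP formed is read by ADP-Glo luminescence.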
VDR inh: inhibitors of human vitamin D receptor. Potency, µM, for the others: max response, negative = inhibition, most hits filed as inhibitors. 400,000 tested, 0.93% active. VDR-SRC2-3 peptide fluorescence polarization, 2 h. P11473; note: potency is the fitted concentration of half-maximal effect; % is set by controls: 0 for no effect and ±100 for the full control effect
Target sequence (P11473 whole entry, looked up): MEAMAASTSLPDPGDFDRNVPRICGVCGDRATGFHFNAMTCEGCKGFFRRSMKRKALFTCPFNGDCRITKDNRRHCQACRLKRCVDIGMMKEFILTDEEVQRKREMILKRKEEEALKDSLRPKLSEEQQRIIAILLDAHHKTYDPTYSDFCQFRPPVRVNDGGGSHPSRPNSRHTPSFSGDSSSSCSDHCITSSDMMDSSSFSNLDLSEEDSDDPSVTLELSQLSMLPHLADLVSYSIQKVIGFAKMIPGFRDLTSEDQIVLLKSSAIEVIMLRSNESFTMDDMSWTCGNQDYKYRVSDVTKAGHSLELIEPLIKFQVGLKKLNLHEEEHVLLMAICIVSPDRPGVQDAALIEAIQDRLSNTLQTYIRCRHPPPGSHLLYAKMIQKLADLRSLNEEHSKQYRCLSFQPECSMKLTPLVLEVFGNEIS
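Signal is fluorescence polarization, reporting how far test compounds block the interaction of VDR with the SRC2-3 coregulator peptide after a 2 h room-temperature incubation.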
KAT2A inh: inhibitors of human GCN5L2 histone acetyltransferase | Q92830 | GCN5L2 HAT assay, ThioGlo1 CoA-SH fluorescence | Potency, µM (doses to about 58.9 µM), inactives show at the highest dose activity change, negative = inhibition, actives largely listed as inhibitors | 390,000 tested, 0.21% active | AID 504327; note: potency is the fitted concentration of half-maximal effect; % is set by controls: 0 for no effect and ±100 for the full control effect
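qHTS, 1536-well. 20nM enzyme, pH 7.5 HEPES/EDTA/Tween-20 buffer; 15 min compound preinc., RT. Start: 75uM H3(1-25), 70uM AcCoA, 50uM ThioGlo1. Read Ex340/Em540 at t=0 (autofluorescence flag) and t=20 min.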
Numbers without * were called inactive; ? = inconclusive; · = not tested or not shown. Unless noted, calls come from the whole dose curve; as a rule, active = well fitted curve in the direction sought with a large enough effect; inconclusive = small, poorly fitted or top-dose-only effect, or another doubt; inactive = no such curve, though single readings can be large; an effect the other way counts as inactive or inconclusive.

SMILES | PLK1 PBD block | Rango complex inh | Rango dissoc inh | PI5P4K alpha inh | VDR inh | KAT2A inh
COc1ccc(CNC(=O)Cn2c(=O)oc3cc(S(=O)(=O)N4CCCCCC4)ccc32)cc1 | · | · | · | · | 10.4% | -12.1%
Oc1ccc(/C=N/N=C/c2ccc(O)c(O)c2)cc1O | -15.6% | ? | -16.3% | -7.6 | -7.0% | -4.7%
CC1CC(=O)c2c(cc3c(-c4c(O)cc(O)c5c(O)c6c(cc45)OC(C)CC6=O)c(O)cc(O)c3c2O)O1 (stereo not drawn) | 26.7µM* | 10.5% | ? | -79.7* | ? | ?
COc1cc(/C=C/C(=O)Nc2cc(S(=O)(=O)N3CCOCC3)ccc2N2CCCC2)cc(OC)c1OC | 6.7µM* | -0.1% | -12.1% | -17.2 | ? | 2.0%
O=C1NC(=S)S/C1=C\c1cc(Cl)cc(Cl)c1O | ? | ? | ? | -58.1* | ? | ·
Cc1ccccc1NC(=O)Cn1c(=O)n(CCC(=O)N2CCc3ccccc3C2)c(=O)c2ccccc21 | · | · | · | · | -5.0% | -4.2%
CCCc1nnc(NC(=O)CCS(=O)(=O)Cc2ccccc2)s1 | -18.5% | 0.0% | 1.7% | -5.2 | 23.6% | -3.9%
O=[N+]([O-])c1cc(-c2nc(-c3ccccc3)no2)ccc1NC1CCCCC1 | · | · | · | · | 7.8% | -6.8%
CC(=O)Nc1cc(C(=O)NCc2ccc(F)cc2)ccc1Sc1ccc(C)cc1 | · | · | · | · | 7.6% | -1.7%
O=C(Nc1ccccc1Cl)N1CCC2(CC1)Oc1ccccc1C(=O)N2Cc1ccc(F)cc1 | · | · | · | · | -1.0% | -6.2%
Cc1cccc(N2C(S)=C(C#N)C(=O)NC2c2cccs2)c1 (stereo not drawn) | ? | -2.1% | 11.5% | -16.1 | 50.1µM* | 1.4%
CCCCN1C(=O)C2ON(c3ccccc3C)C(c3ccco3)C2C1=O (stereo not drawn) | -9.4% | 4.9% | -1.9% | · | -4.5% | -7.9%
O=C1CCC(c2ccccc2)c2ccccc21 (stereo not drawn) | 5.1% | ? | -13.1% | 0.0 | -2.7% | ·
O=C(Cn1ccc(=O)[nH]c1=O)NCCO | -5.2% | -2.6% | 0.1% | 7.7 | -14.4% | -0.9%
COc1ccccc1-c1noc(-c2ccc(NCc3cccnc3)c([N+](=O)[O-])c2)n1 | · | · | · | · | 8.5% | -3.5%
CCN(CC)C(=O)c1ccc(-c2ccccc2)cc1 | -9.2% | 1.8% | 9.9% | 1.5 | -6.0% | 1.7%
COc1cccc(Cc2nc3ccccc3nc2SCC(=O)N2CCCc3ccccc32)c1 | · | · | · | · | 10.8% | -4.7%
Cc1ccc2c(c1)N(CC(=O)NCCCc1ccccc1)C(=O)c1cccnc1O2 | -0.8% | -2.9% | -6.4% | -7.3 | -6.5% | 39.8µM*
COc1ccc2[nH]c(=O)c(CN(C(=O)c3cccc(Cl)c3)c3ccccc3OC)cc2c1 | · | · | · | · | 6.0% | -1.3%
COc1ccccc1N1C(=O)C(Cl)=C(Nc2ccccc2O)C1=O | 6.7µM* | 3.4% | -9.7% | ? | ? | -5.2%
O=[N+]([O-])c1ccc(N=Nc2ccc(O)c3ccccc23)cc1 | -12.0% | 0.1% | -20.4% | -65.8* | 9.6% | ·
CC(C)(C)NC(=O)CSc1ncnc2c1nnn2Cc1ccccc1Cl | 26.7µM* | 0.1% | -0.5% | -0.4 | ? | -13.6%
COc1ccc(CCNC(=O)CSc2ccsc2[N+](=O)[O-])c(OC)c1 | -17.9% | 3.6% | -1.7% | -57.2* | -9.7% | -17.0%
CCCCCCCCCCCCCCCC[n+]1ccc(/C=N/O)cc1 | -0.8% | 0.1% | -17.4% | -59.8* | 5.4% | -2.3%
O=C(CCN1C(=O)c2ccccc2C1=O)Nc1ccc(S(=O)(=O)N2CCOCC2)cc1 | 23.8µM* | 4.7% | 8.7% | · | ? | 1.0%
SMILES | PLK1 PBD block | Rango complex inh | Rango dissoc inh | PI5P4K alpha inh | VDR inh | KAT2A inh
Cc1ccc(S(=O)(=O)N2CCC(C)CC2)c([N+](=O)[O-])c1 | 23.8µM* | 4.2% | 9.9% | -1.4 | -7.4% | 17.8%
COc1cc(/C=C2\C(=N)N3N=CSC3=NC2=O)ccc1OS(=O)(=O)c1ccccc1 | ? | ? | 10.3% | ? | 79.4µM* | -5.3%
Clc1ccc(-c2nn3c(-c4cc(-c5ccccc5)n[nH]4)nnc3s2)cc1 | · | · | · | · | -7.6% | ·
Cc1ccccc1S(=O)(=O)Cc1ccc(C(=O)NC2CCCCC2)o1 | 21.2µM* | -0.5% | -11.1% | -7.3 | -24.1% | -1.0%
NC(=O)C1CCN(C2=C(NS(=O)(=O)c3ccc(Cl)cc3)C(=O)c3ccccc3C2=O)CC1 | -13.3% | -4.8% | 46.6% | -4.1 | -8.6% | -3.2%
Clc1nc(Nc2ccc(N3CCOCC3)cc2)c2ccccc2n1 | -9.1% | 3.6% | -11.8% | -0.5 | 22.6% | 1.7%
Cc1cccc(-c2noc(-c3ccccc3OCC(=O)Nc3ccccc3[N+](=O)[O-])n2)c1 | · | · | · | · | 12.9% | -12.6%
CCCCN1CC2([N+](=O)[O-])C=CC(=O)C([N+](=O)[O-])(C1)C2CC(=O)c1ccccc1 (stereo not drawn) | -14.1% | -1.2% | 14.9% | -18.1 | ? | 0.3%
CN(C)/C=C1\C(=O)ON=C1c1ccccc1 | -6.6% | 5.3% | 19.4% | -1.5 | -18.4% | -3.7%
CCOC(=O)c1c(NC(=S)NCC2CCCO2)sc(C)c1C (stereo not drawn) | 11.9µM* | -6.1% | 8.7% | -10.5 | 89.1µM* | -19.0%
Cc1ccc2nc3n(c2c1)CCCN3 | -14.5% | 0.2% | 15.7% | 2.3 | -3.8% | -1.1%
COc1ccc(OC)c(CNC(=O)Nc2cn(CC(C)C)c(=O)c3ccccc23)c1 | · | · | · | · | 4.3% | -1.5%
O=C(Nc1ccc(S(=O)(=O)Nc2nccs2)cc1)c1ccc(F)c(S(=O)(=O)N2CCOCC2)c1 | 7.6% | ? | ? | -15.6 | 7.1% | -6.3%
CC(C)OCCCn1c(=O)c2ccccc2n2c(-c3ccccc3)nnc12 | · | · | · | · | 11.2% | -7.2%
Cc1cc(-c2nc3ncccc3o2)ccc1NC(=O)c1ccc([N+](=O)[O-])o1 | ? | -3.1% | -12.7% | -58.2* | 6.1% | ·
COCC(=O)Nc1nnc(C2CCCCC2)s1 | -22.6% | -2.0% | 0.4% | -8.4 | -5.4% | 0.4%
CC(=O)c1ccc(-c2cnc3c(NC=O)cc(-c4cnn(C)c4)cn23)cc1 | -20.8% | · | · | -57.1* | · | ·
Cc1ccccc1CNCCCSc1nnnn1-c1ccccc1 | · | · | · | · | 0.0% | -2.9%
Cc1ccc(N(Cc2cc3ccc(C)cc3[nH]c2=O)C(=O)c2ccco2)cc1 | 26.7µM* | -3.0% | 10.2% | ? | ? | -14.4%
Cc1cc(NC(=O)COC(=O)CC2CCCC2)c([N+](=O)[O-])cc1C | -15.8% | 2.8% | 1.6% | -10.3 | -13.8% | -0.7%
O=C(Nc1ccc(C(F)(F)F)cc1)C1CCCN(c2cnccn2)C1 (stereo not drawn) | · | · | · | · | 1.8% | -0.2%
Cc1ccc(Nc2c(-c3ccccc3O)nc3cnccn23)cc1 | 0.3% | ? | -14.9% | 7.9 | 1.3% | -8.2%
CC(=O)N(c1ccc2oc(=O)sc2c1)S(=O)(=O)c1ccc(C(=O)O)cc1 | ? | 2.0% | 2.9% | ? | 79.4µM* | ?
CCOc1ccc(C(=O)N(Cc2nc(-c3cccc(C)c3)no2)C(C)C)cc1 | · | · | · | · | -7.9% | -3.8%
CC1=C(C(=O)OCc2ccccc2)C(c2cccc([N+](=O)[O-])c2)NC(=O)N1CCCCCC(=O)O (stereo not drawn) | -17.3% | 8.8% | -8.8% | -15.2 | -12.8% | -2.1%
